The values that follow come from PubChem BioAssay (EPA / NIEHS).

“And” between values parts separate entries of the source, which are not always exact repeats. Equal entries are not always repeated. More than one record can exist for a structure, and the calls need not agree. The source made the active and inactive calls. The calls were made as follows: active = hit-call score of the fitted dose curve at least 0.9, where 1 is the maximum; inactive = score below 0.9.

Assay [1] can be described thus: ATG_M_61_CIS: Attagene CIS-FACTORIAL HepG2 Assay for M61 Transcription Factor (Internal Marker) (AID 2282937). The following applies: HepG2 Attagene CIS-FACTORIAL M61 internal marker reporter; actives raise or lower the signal. The method, boiled down: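 Fluorescence from labelled cDNA fragments, separated by capillary electrophoresis, quantifies reporter induction. HepG2 cells bearing transiently transfected cis-promoter MRTUs were incubated with test chemical for 24 h; DMSO defined baseline for gain/loss fitting.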

A short description of assay [2]: ATG_EGR_CIS: Attagene CIS-FACTORIAL HepG2 Assay for human Early Growth Response 1 (EGR1) (AID 2282938). Particulars: HepG2 Attagene CIS-FACTORIAL EGR reporter mRNA; actives raise or lower the signal. The method, boiled down:
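Cell-based multiplex transcription assay: HepG2 carrying transfected cis-element reporter units, 24 h chemical treatment. Fluorescence from capillary electrophoresis of RT-PCR products gives mRNA levels; fitting is bidirectional relative to DMSO.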

Assay [3] is described as follows: ATG_M_19_CIS: Attagene CIS-FACTORIAL HepG2 Assay for M19 Transcription Factor (Internal Marker) (AID 2282939). Particulars: HepG2 Attagene CIS-FACTORIAL M19 internal marker reporter; actives raise or lower the signal. The method, boiled down:
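Signals come from fluorescence of labelled reporter-specific PCR fragments resolved by capillary electrophoresis, following 24 h treatment of HepG2 cells transfected with cis-promoter reporter units; activity was fitted in both directions relative to DMSO.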

Assay [4] in a line: ATG_ERE_CIS: Attagene CIS-FACTORIAL HepG2 Assay for Estrogen Response Element (ERE) (AID 2282940). The following applies: HepG2 ERE cis-reporter, Attagene RNA transcript; actives raise or lower the signal. The method, boiled down:
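Fluorescence of capillary-separated, FAM-labelled reporter cDNA fragments indicates reporter mRNA levels in HepG2 cells exposed to chemicals for 24 h. Transient transfection with cis-regulated units; data fitted in both directions against DMSO.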

A short description of assay [5]: ATG_FoxO_CIS: Attagene CIS-FACTORIAL HepG2 Assay for human Forkhead box O (FoxO) (AID 2282943). The following applies: HepG2 Attagene cis-reporter, FoxO element, mRNA; actives raise or lower the signal. In a few lines: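 Read-out: fluorescence of 6-FAM-labelled reporter cDNA fragments resolved by capillary electrophoresis. Transiently transfected HepG2 cells were dosed for 24 h; activity fitted in both directions relative to DMSO controls.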

Assay [6] is described as follows: ATG_GATA_CIS: Attagene CIS-FACTORIAL HepG2 Assay for human GATA Binding Protein (AID 2282944). The following applies: HepG2 GATA cis-element reporter, Attagene multiplex mRNA; actives raise or lower the signal. In a few lines:
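After transfecting HepG2 cells with multiple cis-regulated reporter units, chemicals are dosed for 24 h; isolated RNA undergoes RT-PCR and fluorescent labeling before capillary electrophoresis, with activity expressed against DMSO.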

Assay [7] can be described thus: ATG_GLI_CIS: Attagene CIS-FACTORIAL HepG2 Assay for human Zinc Finger Protein GLI1 (AID 2282945). Particulars: HepG2, Attagene cis-factorial reporter mRNA, GLI element; actives raise or lower the signal. The method, boiled down: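 Transiently transfected HepG2 cells report endogenous transcription factor activity via cis-element-driven reporter units. After 24 h compound exposure, reporter mRNA was measured by RT-PCR with capillary electrophoresis; bidirectional fitting against DMSO baseline.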

In assay [8] the target is Bile acid receptor (Homo sapiens) (UniProt Q96RI1). Put plainly: ATG_IR1_CIS: Attagene CIS-FACTORIAL HepG2 Assay for human Nuclear Receptor Subfamily 1 Group H Member 4 (NR1H4), IR1 submotif (AID 2282946). Particulars: IR1 reporter transcription, actives raise or lower the signal. In a few lines: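 HepG2 cells transiently transfected with multiple cis-promoter-driven reporter units to measure endogenous transcription factor activity; 24 h exposure. Reporter mRNA read by RT-PCR, FAM labelling, HpaI digestion and capillary electrophoresis. Bidirectional fit versus DMSO.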

Assay [9] can be described thus: ATG_GRE_CIS: Attagene CIS-FACTORIAL HepG2 Assay for human Glucocorticoid Response Elements (GRE) (AID 2282947). Particulars: HepG2 GRE cis-reporter, Attagene multiplex mRNA; actives raise or lower the signal. The method, boiled down:
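Transiently transfected HepG2 cells carrying GRE cis-reporter units (endogenous TF activity) dosed 24 h; reporter mRNA quantified by RT-PCR, 6-FAM labelling, HpaI digestion and capillary electrophoresis. Bidirectional fit versus DMSO baseline.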

The nature of assay [10]: ATG_ISRE_CIS: Attagene CIS-FACTORIAL HepG2 Assay for human Interferon Regulatory Factor 1 (IRF1) binding to an Interferon-Stimulated Response Element (ISRE) (AID 2282948). The following applies: HepG2 ISRE cis-reporter (Attagene), mRNA transcription readout; actives raise or lower the signal. The method, boiled down:
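HepG2 cells transiently transfected with multiplexed cis-promoter reporter units; after 24 h compound exposure, reporter mRNA quantified by RT-PCR, FAM labelling, HpaI digestion and capillary electrophoresis. Bidirectional fit versus DMSO baseline.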

The nature of assay [11]: ATG_M_32_CIS: Attagene CIS-FACTORIAL HepG2 Assay for M32 Transcription Factor (Internal Marker) (AID 2282949).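 Also: background control marker of the multiplexed CIS panel rather than a real target.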 The following applies: HepG2 Attagene cis-factorial M32 reporter, mRNA; actives raise or lower the signal. In a few lines:
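HepG2 cells transiently transfected with multiplexed cis-regulated reporter units, dosed 24 h. Reporter mRNA quantified by RT-PCR, 6-FAM labelling, HpaI digestion and capillary electrophoresis; bidirectional fit vs DMSO.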

Assay [12] in a line: ATG_M_06_CIS: Attagene CIS-FACTORIAL HepG2 Assay for M06 Transcription Factor (Internal Marker) (AID 2282950). The following applies: HepG2 Attagene CIS-FACTORIAL M06 internal marker reporter; actives raise or lower the signal. The method, boiled down: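 HepG2 liver cells, 24 h exposure. Reporter transcripts from transfected cis-element constructs quantified by RT-PCR/capillary electrophoresis fluorescence. Bidirectional curve fit against DMSO.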

Assay [13] has as its target Hypoxia-inducible factor 1-alpha (Homo sapiens) (UniProt Q16665). Put plainly: ATG_HIF1a_CIS: Attagene CIS-FACTORIAL HepG2 Assay for human Hypoxia Inducible Factor 1 (HIF1A) (AID 2282951). The following applies: HepG2 Attagene cis-factorial HIF1a reporter transcription; actives raise or lower the signal. In a few lines:
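In this multiplexed cell assay, HepG2 cells bearing transfected cis reporters are dosed for 24 h and reporter mRNA is read by RT-PCR plus capillary electrophoresis; signal increases and decreases are both scored against DMSO.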

The target of assay [14] is Hepatocyte nuclear factor 6 (Homo sapiens) (UniProt Q9UBC0). The assay is described as follows: ATG_HNF6_CIS: Attagene CIS-FACTORIAL HepG2 Assay for human Hepatocyte Nuclear Factor 6 (HNF6) (AID 2282952). The following applies: HepG2 Attagene cis-factorial HNF6 reporter transcription; actives raise or lower the signal. The method, boiled down:
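Multiplexed mRNA reporter assay in transfected HepG2; 24 h dosing; RT-PCR plus capillary electrophoresis fluorescence; DMSO-referenced bidirectional curve fitting.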

The target in assay [15] is Heat shock factor protein 1 (Homo sapiens) (UniProt Q00613). The assay is described as follows: ATG_HSE_CIS: Attagene CIS-FACTORIAL HepG2 Assay for human Heat Shock Transcription Factor 1 (HSE) (AID 2282953). Particulars: HepG2 HSE cis-reporter, Attagene RNA transcription; actives raise or lower the signal. In a few lines:
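Endogenous transcription factor activity captured via cis-promoter reporter units transfected into HepG2; treatment lasted 24 h. Fluorescence intensity of reporter fragments analysed with bidirectional curve fitting, DMSO baseline.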

A short description of assay [16]: ATG_MRE_CIS: Attagene CIS-FACTORIAL HepG2 Assay for human Metal Responsive Element (MRE) (AID 2282954). The following applies: HepG2 MRE cis-reporter transcription, Attagene multiplex; actives raise or lower the signal. The method, boiled down: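 HepG2 cells transiently transfected with cis-element-driven reporter units; mRNA measured 24 h after dosing. Reporter transcripts quantified by RT-PCR, FAM labelling, HpaI digestion and capillary electrophoresis; bidirectional fit versus DMSO.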

The nature of assay [17]: ATG_PBREM_CIS: Attagene CIS-FACTORIAL HepG2 Assay for human Phenobarbital-responsive Enhancer Module (PBREM) (AID 2282955). Particulars: HepG2 PBREM cis-reporter, Attagene multiplexed transcription; actives raise or lower the signal. In a few lines: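 After a 24 h incubation with test chemical, transfected HepG2 cells yield total RNA; reporter-specific RT-PCR products are fluorescently labelled, HpaI-digested and resolved by capillary electrophoresis against ROX size standards.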

Assay [18] has as its target Paired box protein Pax-6 (Homo sapiens) (UniProt P26367). Put plainly: ATG_Pax6_CIS: Attagene CIS-FACTORIAL HepG2 Assay for human Paired Box 6 (PAX6) (AID 2282956). Particulars: HepG2 CIS-FACTORIAL PAX6 reporter transcription, RNA readout; actives raise or lower the signal. The method, boiled down: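 HepG2 cells transiently transfected with multiplexed cis-promoter reporter units (endogenous TF activity) were dosed for 24 h. Reporter mRNA was quantified by RT-PCR, 6-FAM labeling, HpaI digestion and capillary electrophoresis; bidirectional fitting versus DMSO baseline.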

A short description of assay [19]: ATG_Ets_CIS: Attagene CIS-FACTORIAL HepG2 Assay for human Erythroblast Transformation Specific (ETS) (AID 2282941). The following applies: HepG2 ETS cis-reporter transcription, actives raise or lower the signal. The method, boiled down:
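HepG2 cells transiently transfected with cis-promoter reporter transcription units were dosed for 24 h; reporter mRNA was measured by RT-PCR, 6-FAM primer extension, HpaI digestion and capillary electrophoresis, with bidirectional fitting against DMSO baseline.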

Assay [20] deals with Hepatocyte nuclear factor 3-beta (Homo sapiens) (UniProt Q9Y261). The assay is described as follows: ATG_FoxA2_CIS: Attagene CIS-FACTORIAL HepG2 Assay for human Forkhead box A2 (FOXA2) (AID 2282942). The following applies: HepG2 cis-reporter transcription factor activity, 24 h; actives raise or lower the signal. In a few lines: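 In transiently transfected human HepG2 cells, promoter-driven reporter mRNA levels after 24 h chemical exposure are determined via RT-PCR with capillary electrophoresis. DMSO serves as baseline for bidirectional fitting.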
Hepatocyte nuclear factor 3-beta (Homo sapiens), sequence (Q9Y261 whole entry, looked up): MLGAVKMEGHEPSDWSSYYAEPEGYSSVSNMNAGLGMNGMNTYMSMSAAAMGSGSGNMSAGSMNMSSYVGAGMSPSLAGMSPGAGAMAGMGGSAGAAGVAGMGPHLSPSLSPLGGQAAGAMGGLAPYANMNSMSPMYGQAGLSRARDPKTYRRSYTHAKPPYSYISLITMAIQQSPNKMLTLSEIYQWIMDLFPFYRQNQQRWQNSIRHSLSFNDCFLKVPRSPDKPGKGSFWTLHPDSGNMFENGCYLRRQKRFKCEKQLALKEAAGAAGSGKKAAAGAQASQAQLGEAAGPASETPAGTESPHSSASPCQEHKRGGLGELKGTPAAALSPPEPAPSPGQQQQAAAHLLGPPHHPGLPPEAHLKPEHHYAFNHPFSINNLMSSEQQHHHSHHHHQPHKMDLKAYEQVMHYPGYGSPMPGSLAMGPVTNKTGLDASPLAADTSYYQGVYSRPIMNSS

Heat shock factor protein 1 (Homo sapiens), sequence (Q00613 whole entry, looked up, the tested form may be a part): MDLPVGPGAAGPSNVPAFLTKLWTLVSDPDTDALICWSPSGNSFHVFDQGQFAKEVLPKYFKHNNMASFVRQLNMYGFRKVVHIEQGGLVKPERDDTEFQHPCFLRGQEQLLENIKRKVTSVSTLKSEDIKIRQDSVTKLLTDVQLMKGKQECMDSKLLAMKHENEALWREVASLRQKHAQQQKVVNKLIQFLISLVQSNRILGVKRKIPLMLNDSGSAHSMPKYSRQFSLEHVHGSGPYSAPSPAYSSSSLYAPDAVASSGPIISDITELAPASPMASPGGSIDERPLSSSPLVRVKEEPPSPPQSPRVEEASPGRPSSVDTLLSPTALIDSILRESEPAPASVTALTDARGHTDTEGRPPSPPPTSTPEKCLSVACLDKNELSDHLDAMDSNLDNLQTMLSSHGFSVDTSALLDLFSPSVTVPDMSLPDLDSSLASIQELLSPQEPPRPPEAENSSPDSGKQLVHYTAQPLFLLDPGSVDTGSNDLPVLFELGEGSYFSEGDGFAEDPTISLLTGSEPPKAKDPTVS
Hypoxia-inducible factor 1-alpha (Homo sapiens), sequence (Q16665 whole entry, looked up): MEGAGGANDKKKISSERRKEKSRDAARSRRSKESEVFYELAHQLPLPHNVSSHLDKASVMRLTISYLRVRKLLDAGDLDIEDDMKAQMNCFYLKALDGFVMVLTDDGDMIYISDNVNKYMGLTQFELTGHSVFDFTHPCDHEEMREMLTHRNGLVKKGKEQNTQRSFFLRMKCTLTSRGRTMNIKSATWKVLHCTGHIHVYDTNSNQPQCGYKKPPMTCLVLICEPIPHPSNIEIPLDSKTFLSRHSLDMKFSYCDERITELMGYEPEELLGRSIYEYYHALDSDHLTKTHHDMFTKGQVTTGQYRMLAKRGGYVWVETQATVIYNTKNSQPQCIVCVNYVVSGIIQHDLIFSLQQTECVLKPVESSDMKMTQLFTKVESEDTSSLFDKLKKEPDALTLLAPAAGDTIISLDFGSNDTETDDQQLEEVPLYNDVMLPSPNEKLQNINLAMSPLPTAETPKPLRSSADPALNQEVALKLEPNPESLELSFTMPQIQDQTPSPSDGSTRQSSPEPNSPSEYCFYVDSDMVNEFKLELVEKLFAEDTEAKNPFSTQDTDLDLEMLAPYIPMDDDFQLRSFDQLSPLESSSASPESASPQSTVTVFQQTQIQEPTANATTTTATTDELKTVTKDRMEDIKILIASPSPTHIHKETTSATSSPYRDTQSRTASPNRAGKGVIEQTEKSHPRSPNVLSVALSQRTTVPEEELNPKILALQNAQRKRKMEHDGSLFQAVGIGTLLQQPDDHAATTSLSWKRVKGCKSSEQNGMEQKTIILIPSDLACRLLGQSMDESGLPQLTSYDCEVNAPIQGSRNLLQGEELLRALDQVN
Paired box protein Pax-6 (Homo sapiens), sequence (P26367 whole entry, looked up): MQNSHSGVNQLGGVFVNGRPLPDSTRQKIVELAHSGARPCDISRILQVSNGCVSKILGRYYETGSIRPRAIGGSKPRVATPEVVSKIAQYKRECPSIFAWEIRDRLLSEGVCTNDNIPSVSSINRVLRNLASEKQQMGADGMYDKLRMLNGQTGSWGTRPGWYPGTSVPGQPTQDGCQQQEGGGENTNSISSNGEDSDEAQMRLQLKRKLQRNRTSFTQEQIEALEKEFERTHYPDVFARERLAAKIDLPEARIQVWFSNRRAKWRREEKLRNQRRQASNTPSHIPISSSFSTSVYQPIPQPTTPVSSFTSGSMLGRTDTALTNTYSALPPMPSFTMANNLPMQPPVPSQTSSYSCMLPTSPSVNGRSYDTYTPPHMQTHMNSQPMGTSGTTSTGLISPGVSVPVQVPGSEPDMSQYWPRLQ
Bile acid receptor (Homo sapiens), sequence (Q96RI1 whole entry, looked up): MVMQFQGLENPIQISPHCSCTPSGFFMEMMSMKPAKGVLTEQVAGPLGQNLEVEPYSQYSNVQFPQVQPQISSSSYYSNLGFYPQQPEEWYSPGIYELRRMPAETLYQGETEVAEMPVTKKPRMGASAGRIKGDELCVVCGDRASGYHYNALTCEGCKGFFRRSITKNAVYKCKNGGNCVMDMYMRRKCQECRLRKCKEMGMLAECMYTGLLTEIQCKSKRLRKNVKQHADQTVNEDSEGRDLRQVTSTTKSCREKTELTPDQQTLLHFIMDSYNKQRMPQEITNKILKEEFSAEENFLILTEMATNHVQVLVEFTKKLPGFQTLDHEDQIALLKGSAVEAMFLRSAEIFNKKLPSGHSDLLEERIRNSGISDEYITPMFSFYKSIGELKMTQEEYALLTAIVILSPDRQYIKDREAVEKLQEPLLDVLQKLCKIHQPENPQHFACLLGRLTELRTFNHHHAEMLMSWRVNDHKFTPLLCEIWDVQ
Hepatocyte nuclear factor 6 (Homo sapiens), sequence (Q9UBC0 whole entry, looked up): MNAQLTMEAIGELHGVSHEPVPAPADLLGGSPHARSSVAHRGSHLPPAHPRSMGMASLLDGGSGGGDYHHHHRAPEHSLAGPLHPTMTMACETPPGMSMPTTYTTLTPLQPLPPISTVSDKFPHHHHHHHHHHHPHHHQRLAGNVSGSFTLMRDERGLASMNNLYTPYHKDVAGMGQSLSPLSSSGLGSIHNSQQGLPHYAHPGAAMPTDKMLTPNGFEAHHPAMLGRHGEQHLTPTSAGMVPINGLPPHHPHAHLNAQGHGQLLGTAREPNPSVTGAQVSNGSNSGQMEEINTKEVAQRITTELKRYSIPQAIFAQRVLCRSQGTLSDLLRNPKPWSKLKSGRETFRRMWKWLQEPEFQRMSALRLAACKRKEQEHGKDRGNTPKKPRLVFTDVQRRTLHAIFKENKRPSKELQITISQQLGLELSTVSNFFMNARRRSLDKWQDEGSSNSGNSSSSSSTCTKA

With `O=c1oc2ccccc2c(O)c1C(CC(O)c1ccc(-c2ccc(Br)cc2)cc1)c1ccccc1` (centres undefined), the result in assay [1], in assay [3], in assay [4], in assay [5], in [6] and in assay [7] was inactive. The compound was called inactive in assay [9], in [10], in [11], in [12], in assay [13] and in assay [14]. For the same compound, in [17], the outcome was inactive. Moreover, the half-maximal activity concentration (AC50) (as a rule, the midpoint of the concentration-response curve, whichever way the signal moves) in [2] was 41.1 µM (active) and 17.8 µM (active); in assay [7], 46.3 µM (active); in assay [8] it was 50.1 µM (active) and 43.6 µM (active); in [10] it was 24.9 µM (active); in assay [13] it was 14.6 µM (active); in assay [15] it was 48.7 µM (active) and 59.6 µM (active). Further, the concentration at half-maximal activity (AC50) in assay [16] is 40.3 µM (active) and 31.9 µM (active); in assay [17], 31.7 µM (active); in [18], 46.5 µM (active) and 31.9 µM (active).

With `CC(C)C(C)(N)C#N` (centres undefined), the compound was classed as inactive in assay [1], in [2], in [3], in assay [19], in [20] and in assay [5]. For the same compound, the outcome in assay [6], in [7], in [8], in assay [9], in assay [10] and in [11] was inactive. In addition, the outcome in assay [12], in [13], in assay [14], in assay [15], in assay [16] and in assay [17] was inactive. In addition, the compound was classed as inactive in assay [18].

In the case of `O=NN1CCCCCCC1`, the call in [1], in assay [2], in assay [3], in [4], in [20] and in assay [5] was inactive. The result in [6], in assay [7], in [8], in [9], in assay [11] and in assay [13] was inactive. Besides, the call in assay [14], in assay [15], in assay [16], in [17] and in assay [18] was inactive.

Take `Cc1cccc(N=Nc2ccc(N(C)C)cc2)c1`: the outcome in [1], in [2], in assay [3], in assay [4], in assay [5] and in [7] was inactive. In addition, the outcome in assay [9], in assay [10], in [11], in assay [12], in assay [13] and in [14] was inactive. In addition, the compound was classed as inactive in [15], in [16], in assay [17] and in assay [18].
